Measurements from PubChem BioAssay (NCATS).
Values joined by “and” are separate entries in the source; they are usually repeats but may differ in a detail not shown here. Equal entries are not always repeated. Results filed as inconclusive are left out. Some structures have more than one record in an assay (separate samples or runs), and their calls can disagree. Active and inactive are the calls of the source. Unless noted, the call rests on the fitted dose curve; in most records, active means well fitted curve in the direction sought with a large enough effect; inconclusive means small, poorly fitted or top-dose-only effect, or another doubt; inactive means no such curve, though single readings can be large; an effect the other way counts as inactive or inconclusive. Peptide text beside a SMILES is read from it.

Assays:
[1] = AP1 Signaling Pathway (AID 357; active means well fitted curve in either direction with a large enough effect, not every such curve was filed as active;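 further: ME-180 reporter cells stimulated with EGF at its EC50 level; on the % scale 0 is the no-effect control and ±100 the full control effect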)
How it was run: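 Cells are seeded overnight, exposed to compound titrations and an EC50 level of EGF for 5 hours at 37 °C, then loaded with CCF4 dye for 2.5 hours. Beta-lactamase activity under the AP-1 element is read as a blue/green ratio.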

[2] = NFAT Signaling Pathway (AID 444; active means well fitted curve in either direction with a large enough effect, not every such curve was filed as active;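 further: carbachol stimulus at about its EC50 of 1 µM final; on the % scale 0 is the no-effect control and ±100 the full control effect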); conditions: Jurkat NFAT-bla M1, carbachol, beta-lactamase ratio, 5 h
How it was run: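 Read-out: CCF4 FRET ratio (460 nm/530 nm) after 1 h RT dye loading, used for %activity and AC50 from titration series. Cells: Jurkat NFAT-β-lactamase/M1 line, treated with compound plus 1 uM carbachol for 5 h, 37 °C.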

[3] = Stat Signaling Pathway (AID 446; active means well fitted curve in either direction with a large enough effect, not every such curve was filed as active;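 further: ME-180 cervical cancer cells given 40 pM IL-6 alongside compound; SIE-controlled beta-lactamase reporter measured as 460/530 nm FRET emission ratio; on the % scale 0 is the no-effect control and ±100 the full control effect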)
How it was run: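 Overnight-plated ME-180 cells bearing a STAT Inducible Element beta-lactamase reporter; 5 h co-exposure to compound and 40 pM IL-6; values normalized to 300 pM IL-6 and 125 nM JAK inhibitor controls.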

[4] = target: Lysosomal acid glucosylceramidase (Homo sapiens) (UniProt P04062); experiment: Glucocerebrosidase-p2 (AID 348; in the data active means potency below about 10 µM; further: potency means the concentration at half of the fitted maximal effect); conditions: purified GBA, blue fluorogenic substrate, 40 min
Chain of Lysosomal acid glucosylceramidase (Homo sapiens) (P04062 whole entry, looked up): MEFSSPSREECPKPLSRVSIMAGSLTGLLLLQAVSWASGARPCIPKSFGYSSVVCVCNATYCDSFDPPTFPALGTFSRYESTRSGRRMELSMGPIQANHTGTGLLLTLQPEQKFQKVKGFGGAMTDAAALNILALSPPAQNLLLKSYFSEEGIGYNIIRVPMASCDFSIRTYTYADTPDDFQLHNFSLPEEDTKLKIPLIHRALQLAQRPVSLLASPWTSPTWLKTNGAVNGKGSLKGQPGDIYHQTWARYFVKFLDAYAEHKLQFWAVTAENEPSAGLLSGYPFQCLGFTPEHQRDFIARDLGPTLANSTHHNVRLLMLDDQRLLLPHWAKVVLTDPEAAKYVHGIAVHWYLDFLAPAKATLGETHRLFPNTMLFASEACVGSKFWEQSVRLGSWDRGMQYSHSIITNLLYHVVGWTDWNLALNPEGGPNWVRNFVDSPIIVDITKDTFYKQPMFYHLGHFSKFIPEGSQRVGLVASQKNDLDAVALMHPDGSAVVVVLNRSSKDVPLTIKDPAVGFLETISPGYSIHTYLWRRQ
How it was run: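 Normal human glucocerebrosidase (0.2 nM) with blue fluorogenic substrate (80 uM final) in citrate/phosphate pH 5.9 with 10mM sodium taurocholate, 0.01% tween-20; 40 min RT, NaOH/glycine stop; fluorescence Ex 365/Em 440; AC50 from a titration from 0.6 nM upwards.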

[5] = target: Cytochrome P450 1A2 (Homo sapiens) (UniProt P05177); experiment: p450-cyp1a2 (AID 410; calls by dose curve; further: potency means the concentration at half of the fitted maximal effect;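 on activity change, negative = inhibition: -100% = full effect of reference inhibitor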)
Chain of Cytochrome P450 1A2 (Homo sapiens) (P05177 whole entry, looked up): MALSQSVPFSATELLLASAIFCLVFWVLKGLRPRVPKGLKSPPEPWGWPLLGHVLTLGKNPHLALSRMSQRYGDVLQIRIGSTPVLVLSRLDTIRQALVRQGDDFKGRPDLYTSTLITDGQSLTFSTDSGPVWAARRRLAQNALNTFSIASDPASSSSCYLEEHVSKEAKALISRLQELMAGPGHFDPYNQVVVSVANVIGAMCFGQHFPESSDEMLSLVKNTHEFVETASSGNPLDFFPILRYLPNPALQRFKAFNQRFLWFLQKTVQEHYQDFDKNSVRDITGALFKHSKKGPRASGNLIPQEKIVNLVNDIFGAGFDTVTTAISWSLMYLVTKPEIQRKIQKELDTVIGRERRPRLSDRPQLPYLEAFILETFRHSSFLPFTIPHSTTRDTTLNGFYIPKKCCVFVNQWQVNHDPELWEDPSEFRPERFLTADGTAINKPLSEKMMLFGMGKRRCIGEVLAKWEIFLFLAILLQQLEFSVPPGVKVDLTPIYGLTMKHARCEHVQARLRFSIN
How it was run: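 O-Demethylation of luciferin 6' methyl ether by human CYP1A2 is monitored as luciferase luminescence. Substrate sits at Km (100uM); enzyme is 20nM. Values are scaled to 57 uM furafylline as maximal inhibition.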

[6] = target: Glucocorticoid receptor (Homo sapiens) (UniProt P04150); experiment: GR-EFC Redistribution (AID 451; calls by dose curve; further: potency means the concentration at half of the fitted maximal effect); conditions: CHO-K1 GR-EFC translocation, beta-gal luminescence, 2 h
Chain of Glucocorticoid receptor (Homo sapiens) (P04150 whole entry, looked up, the tested form may be a part): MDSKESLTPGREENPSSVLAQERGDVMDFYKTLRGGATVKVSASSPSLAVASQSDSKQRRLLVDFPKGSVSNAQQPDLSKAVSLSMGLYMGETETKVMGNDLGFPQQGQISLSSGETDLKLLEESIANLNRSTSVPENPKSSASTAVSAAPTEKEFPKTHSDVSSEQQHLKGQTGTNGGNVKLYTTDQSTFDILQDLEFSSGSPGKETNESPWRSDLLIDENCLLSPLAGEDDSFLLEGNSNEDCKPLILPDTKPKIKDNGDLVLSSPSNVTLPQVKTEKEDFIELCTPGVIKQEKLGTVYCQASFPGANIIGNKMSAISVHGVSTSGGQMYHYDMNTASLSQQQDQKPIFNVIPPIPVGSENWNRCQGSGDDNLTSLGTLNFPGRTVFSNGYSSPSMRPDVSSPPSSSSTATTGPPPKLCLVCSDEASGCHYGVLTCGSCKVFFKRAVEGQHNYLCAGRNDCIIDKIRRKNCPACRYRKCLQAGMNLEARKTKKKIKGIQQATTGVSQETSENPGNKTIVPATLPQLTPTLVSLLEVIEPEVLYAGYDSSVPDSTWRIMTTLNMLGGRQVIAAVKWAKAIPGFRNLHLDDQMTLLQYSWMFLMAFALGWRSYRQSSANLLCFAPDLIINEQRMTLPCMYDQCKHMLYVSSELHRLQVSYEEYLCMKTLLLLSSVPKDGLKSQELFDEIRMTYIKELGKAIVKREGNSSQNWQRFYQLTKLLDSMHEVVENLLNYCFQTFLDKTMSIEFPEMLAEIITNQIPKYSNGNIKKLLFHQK
How it was run: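 Translocation of GR-ED fusion to nuclear EA restores b-gal, read by luminescence after 1 h room-temperature detection. Engineered CHO-K1 biosensor cells, 1,000/well, exposed 2 h at 37 C to titrations up to 46 uM final.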

[7] = target: Mitogen-activated protein kinase 10 (Mus musculus) (UniProt Q61831); experiment: JNK3 AlphaScreen Assay (AID 530; active means well fitted curve in either direction with a large enough effect, not every such curve was filed as active;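 further: kinase came from lysate of stimulated human HepG2 cells; signal reports phosphorylation of biotinylated GST-cJun 1-79 at Ser73 with 10 µM ATP; on the % scale 0 is the no-effect control and ±100 the full control effect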)
How it was run: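 qHTS titrations with 15 min compound pre-incubation before adding ATP (10 uM final). Read-out: AlphaScreen of Ser73-phosphorylated biotin-GST-cJun using HepG2 lysate JNK3 activated by IL-1β and TNFα.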

[8] = Cell Viability - BJ (AID 421; calls by dose curve;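 further: potency means the concentration at half of the fitted maximal effect; cells exposed to compound for 40 hours at 37 °C before readout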); conditions: BJ fibroblast viability, qHTS
How it was run: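 Quantitative HTS: ATP depletion in BJ cells after 40 hr compound exposure in complete culture medium, detected with CellTiter-Glo; AC50 from standard Hill fits.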

[9] = Cell Viability - Jurkat (AID 426;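 active means dose-dependent loss of cell ATP signal giving a full or clear fitted curve, ranked by lower potency value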;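 further: potency means the concentration at half of the fitted maximal effect; cells exposed to compound for 40 hours at 37 °C before ATP read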); conditions: qHTS
How it was run: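 Cells of the human T-cell leukemia line Jurkat (E6-1) are seeded at 5000 per well, treated with compound across a concentration range for 40 hours at 37 °C, then lysed with CellTiter-Glo; luminescence reports ATP.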

[10] = Cell Viability - Hek293 (AID 427;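 active means compounds whose dose-response curve shows a full or clear partial loss of cell viability, called from curve shape rather than a numeric limit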;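 further: potency means the concentration at half of the fitted maximal effect; cells exposed to compound for 40 hours at 37 °C before reading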); conditions: qHTS
How it was run: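 AC50 values derive from Hill-modelled concentration-response of ATP-based luminescence, normalized between DMSO-only and 100 uM tamoxifen controls. Cells were exposed in complete culture medium for 40 hr at 37 °C before detection.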

[11] = Cell Viability - HepG2 (AID 433; calls by dose curve;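 further: potency means the concentration at half of the fitted maximal effect; potency for ATP loss meaning cytotoxicity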); conditions: qHTS
How it was run: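 Read-out is luciferase-based quantitation of cellular ATP as a measure of viable HepG2 cells after 40 h treatment at 37 °C. Signal decrease is scaled between DMSO-only and 100 uM tamoxifen controls, with AC50 fitted by the Hill equation.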

[12] = Cell Viability - MRC5 (AID 434; calls by dose curve;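 further: potency means the concentration at half of the fitted maximal effect; potency reflects cytotoxicity seen as loss of intracellular ATP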); conditions: MRC5 lung fibroblast viability, qHTS
How it was run: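 AC50 values come from Hill-equation fits of intracellular ATP loss, measured by CellTiter-Glo luminescence. Normal lung fibroblasts (MRC5) had 40 hr compound treatment at 37 C, normalized between DMSO and 100 uM tamoxifen.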

[13] = Cell Viability - SK-N-SH (AID 435; calls by dose curve;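 further: potency means the concentration at half of the fitted maximal effect; compound exposure lasted 40 h at 37 °C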); conditions: SK-N-SH neuroblastoma cell viability qHTS
How it was run: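 Luminescent ATP signal served as the viability read-out after 40 hours of compound treatment of human neuroblastoma SK-N-SH cells. Concentration-response data, scaled between DMSO and 100 uM tamoxifen, gave AC50 values by standard Hill modeling.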

[14] = Cell Viability - N2a (AID 540); conditions: N2a mouse neuroblastoma cell viability; at 92.2 µM (top of the series);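 further: cells exposed to compound for 40 h at 37 °C; plate controls were DMSO alone for no effect and tamoxifen control for full effect; nearly all actives have a fitted effect of over 45% in size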
How it was run: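 Cytotoxicity was scored as loss of cellular ATP in N2a cells, a mouse neuroblastoma line. Compounds are applied in a qHTS concentration series for 40 hr at 37 °C.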

[15] = Cell Viability - NIH 3T3 (AID 541);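 further: plate controls were DMSO alone for no effect and tamoxifen positive control for full effect; nearly all actives have a fitted effect of over 25% in size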
How it was run: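 Cells seeded at 1000/well, rested 5 hr at 37 °C, then dosed and incubated 40 hr at 37 °C. CellTiter-Glo added, 20 min room temperature, luminescence read. AC50 by Hill fit.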

[16] = Cell Viability - HUV-EC-C (AID 542); further: on the % scale 0 is the no-effect control and ±100 the full control effect; nearly all actives have a fitted effect of over 35% in size
How it was run: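 Cells were seeded at 1000 per well and incubated 5 hr at 37 °C before compound addition. After 40 hr at 37 °C, CellTiter-Glo reagent was added for 20 min and luminescence read. AC50 values came from Hill-equation modelling.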

[17] = Cell Viability - H-4-II-E (AID 543); further: on the % scale 0 is the no-effect control and ±100 the full control effect; nearly all actives have a fitted effect of over 35% in size
How it was run: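 Cells seeded at 1500 per well and rested 5 hr; compounds added; 40 hr incubation at 37 °C; CellTiter-Glo added, 20 min at room temperature; luminescence read. Hill-equation fits gave AC50.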

[18] = Cell Viability - SH-SY5Y (AID 544); conditions: SH-SY5Y neuroblastoma cell viability; at 92.2 µM (top of the series);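 further: 0% = DMSO alone and -100% = 100 µM tamoxifen; nearly all actives have a fitted effect of over 55% in size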
How it was run: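 Cells were plated at 1500 per well and allowed 5 hr at 37 °C. Compounds were added across a concentration range and incubated 40 hr at 37 °C. CellTiter-Glo was added for 20 min at room temperature before luminescence reading.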

[19] = Cell Viability - Renal Proximal Tubule (AID 545);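 further: 0% = DMSO only and -100% = 100 µM tamoxifen; nearly all actives have a fitted effect of over 40% in size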
How it was run: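 Luminescent ATP signal (CellTiter-Glo) served as the viability read-out after 40 hr compound exposure of freshly isolated rat proximal tubule cells at 37 °C. Concentration-dependent ATP loss was fitted with the Hill equation to give AC50.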

[20] = Cell Viability - Mesenchymal (AID 546); conditions: mesenchymal cells viability, qHTS; at 91.7 µM (top of the series);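 further: cells exposed to compound for 40 hours before reading; 0% = DMSO only and -100% = 100 µM tamoxifen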
How it was run: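 CellTiter-Glo luminescence (intracellular ATP, 20 min room temperature) after 40 hr compound exposure at 37 °C of 1000 glomerulus-derived human kidney mesenchymal cells/well; AC50 values obtained by fitting qHTS concentration-response data to the Hill equation.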

C[C@]12C=CC(=O)C=C1CC[C@@H]1[C@@H]2[C@@H](O)C[C@@]2(C)[C@H]1CC[C@]2(O)C(=O)COC(=O)CCC(=O)O
outcome [1]: inactive
activity change, negative = inhibition ([2]; at 17.2 µM (top of the series)): 20.1% (inactive)
outcome [3]: inactive

CN(C)CCCN1c2ccccc2C(C)(C)c2ccccc21
Potency [4]: > 11.4 µM (inactive)
Potency [5]: 5.01 µM (active)
outcome [3]: inactive
Potency [6]: > 9.22 µM (inactive)
activity change, negative = inhibition [7]: -0.792% [at 11.4 µM] (inactive)

O=C(O)CCC(=O)C(=O)O
Potency [4]: > 11.4 µM (inactive)
outcome [1]: inactive
activity change, negative = inhibition [5]: -11.7% [at 11.4 µM] (inactive)
Potency [8]: > 92 µM (inactive)
Potency [9]: > 92 µM (inactive)
Potency [10]: > 92 µM (inactive)
Potency [11]: > 92 µM (inactive)
Potency [12]: > 92 µM (inactive)
Potency [13]: > 92 µM (inactive)
activity change, negative = inhibition ([2]; at 7.69 µM (top of the series)): 15.2% (inactive)
outcome [3]: inactive
Potency [6]: > 9.22 µM (inactive)
outcome [7]: inactive
activity change, negative = cytotoxicity [14]: 6.48% (inactive)
outcome [15]: inactive
Potency [16]: inactive
Potency [17]: inactive
viability change, negative = cytotoxic [18]: 4.65% (inactive)
outcome [19]: inactive
activity change, negative = cytotoxicity [20]: 6.49% (inactive)

C[C@@H]1C[C@H]2[C@@H]3CCC4=CC(=O)C=C[C@]4(C)[C@@]3(F)[C@@H](O)C[C@]2(C)[C@@]1(O)C(=O)COP(=O)(O)O
outcome [1]: inactive
outcome [3]: inactive

CN=C(NC#N)Nc1ccc(C2=NNC(=O)C[C@@H]2C)cc1
outcome [1]: inactive
Potency [5]: inactive and 39.8 µM (active)
activity change, negative = inhibition ([2]; at 38 µM (top of the series)): -1.21% (inactive)
outcome [3]: inactive
outcome [7]: inactive

CCCCCCCC(=O)O
Potency [8]: > 92 µM (inactive)
Potency [9]: > 92 µM (inactive)
Potency [10]: > 92 µM (inactive)
Potency [11]: > 92 µM (inactive)
Potency [12]: > 92 µM (inactive)
Potency [13]: > 92 µM (inactive)
outcome [7]: inactive
activity change, negative = cytotoxicity [14]: -0.485% (inactive) and -3.97% (inactive)
outcome [15]: inactive
Potency [16]: inactive
Potency [17]: inactive
viability change, negative = cytotoxic [18]: 0.495% (inactive) and -6.94% (inactive)
outcome [19]: inactive
activity change, negative = cytotoxicity [20]: 4.9% (inactive) and 1.62% (inactive)

CC(=O)N[C@@H](CC(=O)O)C(=O)N[C@@H](CCC(=O)O)C(=O)O (Ac-Asp-Glu-OH)
Potency [5]: inactive
activity change, negative = inhibition ([2]; at 17.2 µM (top of the series)): -12.3% (inactive)
outcome [3]: inactive
Potency [6]: > 20.6 µM (inactive) and > 46 µM (inactive)
outcome [7]: inactive

CC1=C2[C@@H]([C@H](C)CC[C@H]2/C=C(\C)C(=O)O)[C@H](O)C1
Potency [8]: > 92 µM (inactive)
Potency [9]: > 92 µM (inactive)
Potency [10]: > 92 µM (inactive)
Potency [11]: > 92 µM (inactive)
Potency [12]: > 92 µM (inactive)
Potency [13]: > 92 µM (inactive)
outcome [7]: inactive
activity change, negative = cytotoxicity [14]: 6.2% (inactive)
outcome [15]: inactive
Potency [16]: inactive
Potency [17]: inactive
viability change, negative = cytotoxic [18]: -4.63% (inactive)
outcome [19]: inactive
activity change, negative = cytotoxicity [20]: 8.87% (inactive)

CC1=C(/C=C/C(C)=C/C=C/C(C)=C/CO)C(C)(C)CCC1
Potency [8]: > 92 µM (inactive)
Potency [10]: > 92 µM (inactive)
Potency [11]: > 92 µM (inactive)
Potency [12]: > 92 µM (inactive)
activity change, negative = cytotoxicity [14]: -116% (active)
Potency [16]: inactive
activity change, negative = cytotoxicity [20]: -3.42% (inactive)
